From PubChem BioAssay
m-calpain inh – blocks pig calpain II enzyme activity | purified calpain II, fluorogenic peptide substrate, 30 min | inhibition, % at 16 µM | 0.37% of 220,000 active;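 active means inhibition above about 50%, limit read from the data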
FAS TE block – FAS thioesterase (human) inhibition; 0.67% of 360,000 active; P49327; recombinant FAS-TE, OMFH fluorogenic substrate, fluorescence endpoint; AID 602261; inhibition, % at 15 µM;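 active means compounds whose normalised, plate-corrected inhibition of enzyme fluorescence in the single-dose primary screen is 50% or more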
Target sequence (P49327 whole entry, looked up): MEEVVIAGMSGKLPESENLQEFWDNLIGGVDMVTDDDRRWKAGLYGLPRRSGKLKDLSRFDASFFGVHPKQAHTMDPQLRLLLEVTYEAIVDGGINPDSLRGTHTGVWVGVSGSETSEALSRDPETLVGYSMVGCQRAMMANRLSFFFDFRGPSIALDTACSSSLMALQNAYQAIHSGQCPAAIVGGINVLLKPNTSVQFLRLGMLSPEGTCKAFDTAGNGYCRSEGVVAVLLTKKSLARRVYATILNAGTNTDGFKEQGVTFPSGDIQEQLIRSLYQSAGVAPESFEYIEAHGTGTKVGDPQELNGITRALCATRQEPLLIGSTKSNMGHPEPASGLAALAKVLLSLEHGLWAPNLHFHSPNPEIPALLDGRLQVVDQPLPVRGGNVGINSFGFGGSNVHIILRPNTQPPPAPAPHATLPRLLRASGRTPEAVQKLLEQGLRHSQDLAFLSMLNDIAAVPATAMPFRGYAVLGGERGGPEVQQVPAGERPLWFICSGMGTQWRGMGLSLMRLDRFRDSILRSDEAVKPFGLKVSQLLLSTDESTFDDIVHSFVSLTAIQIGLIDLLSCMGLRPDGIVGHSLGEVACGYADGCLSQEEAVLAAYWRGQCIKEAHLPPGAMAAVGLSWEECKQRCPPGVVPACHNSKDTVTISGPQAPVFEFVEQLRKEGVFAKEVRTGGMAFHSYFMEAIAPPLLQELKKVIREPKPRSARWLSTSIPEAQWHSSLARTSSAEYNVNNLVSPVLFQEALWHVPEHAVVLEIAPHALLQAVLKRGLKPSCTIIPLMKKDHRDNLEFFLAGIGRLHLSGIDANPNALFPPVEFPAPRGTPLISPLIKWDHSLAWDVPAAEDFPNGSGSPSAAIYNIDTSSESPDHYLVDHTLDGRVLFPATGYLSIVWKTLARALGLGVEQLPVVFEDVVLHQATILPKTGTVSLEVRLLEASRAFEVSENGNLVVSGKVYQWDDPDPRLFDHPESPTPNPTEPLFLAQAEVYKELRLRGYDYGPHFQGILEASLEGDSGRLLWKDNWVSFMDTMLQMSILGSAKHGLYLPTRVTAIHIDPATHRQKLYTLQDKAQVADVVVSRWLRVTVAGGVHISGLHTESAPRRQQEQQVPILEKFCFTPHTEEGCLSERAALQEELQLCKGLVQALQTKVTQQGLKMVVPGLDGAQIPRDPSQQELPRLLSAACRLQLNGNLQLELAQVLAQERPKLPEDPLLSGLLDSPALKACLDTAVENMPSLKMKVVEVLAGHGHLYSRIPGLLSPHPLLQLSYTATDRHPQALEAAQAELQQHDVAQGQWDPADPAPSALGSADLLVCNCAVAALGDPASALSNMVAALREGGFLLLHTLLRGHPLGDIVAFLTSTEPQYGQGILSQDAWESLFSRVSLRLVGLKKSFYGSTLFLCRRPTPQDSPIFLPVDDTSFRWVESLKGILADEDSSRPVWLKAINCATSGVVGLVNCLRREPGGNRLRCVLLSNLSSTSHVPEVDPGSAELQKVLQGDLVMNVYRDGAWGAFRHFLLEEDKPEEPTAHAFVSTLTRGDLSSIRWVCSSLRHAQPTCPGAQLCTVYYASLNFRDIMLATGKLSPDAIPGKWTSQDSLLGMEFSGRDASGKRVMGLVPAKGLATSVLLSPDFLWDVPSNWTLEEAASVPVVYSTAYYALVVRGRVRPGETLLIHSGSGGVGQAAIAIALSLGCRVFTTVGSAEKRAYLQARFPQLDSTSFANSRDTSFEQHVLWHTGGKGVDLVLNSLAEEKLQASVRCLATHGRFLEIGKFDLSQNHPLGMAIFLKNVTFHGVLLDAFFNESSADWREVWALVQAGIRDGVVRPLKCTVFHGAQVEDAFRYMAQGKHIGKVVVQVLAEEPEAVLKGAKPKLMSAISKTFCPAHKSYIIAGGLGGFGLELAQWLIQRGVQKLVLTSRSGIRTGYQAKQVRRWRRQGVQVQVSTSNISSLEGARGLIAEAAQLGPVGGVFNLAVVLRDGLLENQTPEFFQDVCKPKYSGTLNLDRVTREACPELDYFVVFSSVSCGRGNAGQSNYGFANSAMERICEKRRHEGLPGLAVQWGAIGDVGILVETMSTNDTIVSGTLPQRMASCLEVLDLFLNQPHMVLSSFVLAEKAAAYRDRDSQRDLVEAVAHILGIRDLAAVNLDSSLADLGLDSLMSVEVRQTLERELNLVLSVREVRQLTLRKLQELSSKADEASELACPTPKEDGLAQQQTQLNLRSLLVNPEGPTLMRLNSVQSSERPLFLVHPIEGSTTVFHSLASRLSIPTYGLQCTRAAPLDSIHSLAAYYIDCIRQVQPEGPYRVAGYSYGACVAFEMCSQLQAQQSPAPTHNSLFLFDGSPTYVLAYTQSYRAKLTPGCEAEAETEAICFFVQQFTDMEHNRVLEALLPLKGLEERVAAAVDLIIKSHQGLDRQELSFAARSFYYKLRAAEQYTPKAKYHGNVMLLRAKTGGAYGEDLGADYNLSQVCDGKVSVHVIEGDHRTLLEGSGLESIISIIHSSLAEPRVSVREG
Cardio protect – modulators protecting cardiomyocytes from myocardial damage; AID 588492; H9c2 cardiomyocytes, H2O2 injury protection, ATPLite, 2 h; protection from H2O2 cell death, % at 20 µM; 0.63% of 360,000 active;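 active means compounds giving at least 50% protection of heart cells from peroxide-induced death in the single-dose screen, raw or plate-pattern-corrected value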
TAG inh – reduces triacylglycerol accumulation in H9c2 cells; inhibition, % at 12.5 µM; Nile Red lipid (TAG) fluorescence; cells loaded with 200 µM oleic acid; 0.66% of 230,000 active;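 active means pattern-corrected inhibition of lipid staining of at least 50% with the nuclear-stain viability signal not falling by more than 50%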
aDG glyco act – increases alpha dystroglycan glycosylation; Pro5-aDG cells, alpha-DG glycosylation AlphaScreen (IIH6); 0% Pro5, 100% B10-LARGE cell signal; activation, % at 10 µM; 0.22% of 360,000 active;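 active means activation of at least 8% versus controls, or a plate z-score of at least 8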;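 further: Pro5 are CHO cells carrying HIG-tagged alpha-DG that lacks glycosylation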
beta cell repl – inducers of beta-cell replication in MIN6 cells | proliferation, % at 10 µM | MIN6 cells proliferation, ATPlite luminescence, 48 h; cells starved in 0.2% serum; 100% = growth in 10% serum | 0.29% of 330,000 active | AID 2380;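 active means compounds whose signal lies at least 3.5 SD above the mean of all wells on their plate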
FAS-TE conf – confirmation of human fatty acid synthase thioesterase inhibitors; shares compounds with FAS TE block; recombinant FAS-TE, OMFH fluorogenic substrate, fluorescence; inhibition, % at 15 µM; 45% of 2,300 active;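 active means compounds inhibiting the enzyme by at least 50% at 15 µM in any one of the replicates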
Hits are given with their value; n = inactive; x = not tested or not shown. Rows were chosen to be rich in hits. Some 2.3% of all compounds tested hit in one or more screens of this group.

SMILES	m-calpain inh	FAS TE block	Cardio protect	TAG inh	aDG glyco act	beta cell repl	FAS-TE conf
COC(=O)[C@]12CCCCC=C1N(Cc1ccccc1)C(=O)[C@H](CC(=O)NCCCCc1ccccc1)C2	x	n	x	x	n	x	x
O=C(NCc1ccc(F)cc1)C(=O)NCC1OCCN1S(=O)(=O)c1cc(F)ccc1F (centres undefined)	x	n	n	n	n	x	x
CCN1C(=O)[C@H]2[C@@H](c3ccc(-c4ccc(OC)cc4)c(OC)c3)N[C@@](Cc3ccccc3)(C(=O)OC)[C@H]2C1=O	x	51.5	n	x	n	n	n
CCn1c(SCC(=O)Nc2ncc(C(F)(F)F)cc2Cl)nnc1-c1cccc(C)c1	n	80	n	x	n	n	81
Cc1[nH]n(-c2ccccc2)c(=O)c1/C=N/NC(=O)c1cccc([N+](=O)[O-])c1	n	n	n	n	n	n	x
CC(=O)c1ccc(N2CCN(S(=O)(=O)c3ccc(-c4cnc(C5CC5)o4)cc3)CC2)cc1	x	57	n	x	n	n	43
CCOc1ncccc1C(=O)Nc1ccccc1N1CCOCC1	x	n	n	n	n	n	x
CC(=O)N1CCOc2ccc(S(=O)(=O)NCCc3cccc(C)c3)cc21	x	n	n	x	n	n	x
CC(=O)c1cccc(OC(=O)Oc2cccc(C(C)=O)c2)c1	x	50	n	n	n	x	69
Cc1cc(OCc2cc(C(=O)N(C)CCc3cnn(C)c3)no2)cc(C)c1Cl	x	n	n	x	n	n	x
CC(=O)Nc1cccc(C(=O)NNC(=O)c2n[nH]c(=O)c3ccccc23)c1	x	n	n	n	n	n	x
CCOC(=O)c1c(NC(=O)c2ccc(N3C(=O)[C@@H]4[C@H](C3=O)[C@H]3C=C[C@@H]4C3)cc2)sc2c1CC(C)CC2 (some centres undefined)	n	51.3	n	n	n	n	n
CCCNC(=O)C1CCN(S(=O)(=O)c2cccc3nonc23)CC1	n	n	n	n	n	n	x
N#Cc1ccccc1Sc1ccccc1C(=O)Nc1ccc2ccccc2c1	n	60	n	x	n	n	n
CC1CCN(C(=O)c2ccc3c(Cl)c4c(nc3c2)CCCC4)CC1	n	71	n	x	n	n	78
Cc1cc(C)c([N+](=O)[O-])cc1NCC(=O)N1CCN(c2ccccc2)CC1	n	78	n	n	n	n	66
CCc1nc2ccc(C(=O)NCCC(C)C)cn2c1N(C)Cc1nccs1	x	n	n	n	n	x	x
Cc1ccc(S(=O)(=O)Nc2nc(-c3ccccc3)cs2)cc1	x	n	n	x	n	n	x
CN(C)c1ccc(P(=O)(Nc2cccc(C(F)(F)F)c2)N2CCOCC2)c(NC(=O)c2cccs2)c1 (centres undefined)	n	53	n	x	n	n	n
O=C(c1cnn2c(C(F)(F)F)cc(-c3ccccc3)nc12)N1CCCc2ccccc21	n	n	n	x	n	n	x
Cc1ccc(C)c(C(=O)COC(=O)CN2C(=O)C3C4C=CC(C4)C3C2=O)c1 (centres undefined)	x	n	n	x	n	n	x
CCN(CC(=O)Nc1ccc(NC(C)=O)cc1)C(=O)CCCc1nc2ccccc2c(=O)[nH]1	x	n	n	n	n	n	x
O=[N+]([O-])c1ccc(SCc2ccco2)cc1N1CCOCC1	n	n	n	n	n	n	x
CC(C)CC(=O)Nc1nc(-c2ccc(S(=O)(=O)N3CCOCC3)cc2)cs1	x	52	n	n	n	n	n
COc1ccc(S(=O)(=O)Nc2cccc(-c3ccc(N4CCCCCC4)nn3)c2)cc1OC	x	54	n	x	n	n	n
SMILES	m-calpain inh	FAS TE block	Cardio protect	TAG inh	aDG glyco act	beta cell repl	FAS-TE conf
C[C@H](CO)N1C[C@H](C)[C@@H](CN(C)C(=O)Nc2ccccc2)Oc2c(NC(=O)Nc3ccc4c(c3)OCO4)cccc2C1=O	x	n	n	x	n	n	x
Cc1ccc(S(=O)(=O)ON2C(=O)c3ccccc3C2=O)c(C)c1	n	75.3	n	x	n	x	93.5
CCc1ccc(NC(=O)C(C)OC(=O)Cn2[nH]c(=O)c3ccccc3c2=O)cc1 (centres undefined)	x	n	n	n	n	x	x
Cc1nnsc1C(=O)Nc1ccc(Cl)cc1	n	n	n	x	n	n	x
CCN1C(=O)[C@H]2[C@@H](c3ccc(-c4ccc5c(c4)OCO5)c(OC)c3)N[C@@](Cc3ccccc3)(C(=O)OC)[C@H]2C1=O	x	90.8	n	n	n	n	n
Cc1ccc(S(=O)(=O)N(C)C)cc1NC(=O)C1CCCCC1	n	n	n	n	n	n	x
COc1ccc(-c2csc(NC(=O)c3ccccc3NS(=O)(=O)c3ccc(F)c(F)c3)n2)cc1	60.5	58.1	n	n	n	n	n
O=C(NNC(=O)C1CCCO1)c1ccc([N+](=O)[O-])cc1 (centres undefined)	x	n	n	x	n	n	x
COc1ccc([N+](=O)[O-])cc1NC(=O)C(C)OC(=O)CN1C(=O)C2CC=CCC2C1=O (centres undefined)	x	n	n	n	n	n	x
CC1(C)CC[C@]2(C(=O)n3ccnc3)CC[C@]3(C)[C@H](C(=O)C=C4[C@@]5(C)C=C(C#N)C(=O)C(C)(C)[C@@H]5CC[C@]43C)[C@@H]2C1	x	96	n	n	n	x	68
O=C(Cn1cc([N+](=O)[O-])ccc1=O)NCc1ccc(Cl)cc1Cl	x	56	n	n	n	n	55
N#Cc1cccc(N2[C@@H](Cc3cc4ccccc4n3Cc3ccccc3)COC[C@H]2Cc2ccc3ccccc3c2)c1	x	n	n	n	n	x	x
Cc1ccc(CS(=O)(=O)c2ncc(Cl)c(C(=O)Nc3ccc(OC(F)F)cc3)n2)cc1	x	52	n	x	n	n	n
CC1=CC(C)(C)NC(=S)N1CCO	x	n	n	n	n	x	x
O=C(N/C(=C/c1ccccc1)C(=O)N1CCOCC1)c1ccc([N+](=O)[O-])cc1	n	53	n	x	n	n	47
Cc1ccc(S(=O)(=O)N2C[C@H]3C(=O)C[C@@H](c4ccccc4)N(S(=O)(=O)c4ccc(C)cc4)[C@H]3C[C@H]2c2cccs2)cc1	x	n	n	x	n	x	x
COc1ccc(NC(=O)/C(=C\c2ccc(OS(=O)(=O)c3ccc(C)cc3)cc2)NC(=O)c2ccccc2)cc1	n	54	n	n	n	n	n
O=C(Nc1ccc(Cl)cc1)N[C@H]1CC[C@H](CCn2cc(-c3ccccc3F)nn2)O[C@@H]1CO	x	x	x	x	n	x	x
Cc1ccc2c(C)nc(N/C(N)=N/S(=O)(=O)c3ccc([N+](=O)[O-])cc3)nc2c1	n	52	n	x	n	n	58
COC(=O)C1=C(C(=O)OC)[C@@H]2N(Cc3ccccc3)c3ccccc3[C@@]23C[C@@H](C(=O)OC)N(C(=O)c2cc(C)oc2C)C3=N1	x	59	n	n	n	n	n
CCC(C(=O)NC1CCCC1)n1c(-c2ccncc2)nc2ccccc21 (centres undefined)	x	x	x	x	n	x	x
O=C(COc1cccc(Oc2ccccc2)c1)Nc1ccc(SC(F)F)cc1	n	81	n	x	n	n	55
CN(C)S(=O)(=O)c1cccc(C(=O)Nc2cc(S(=O)(=O)N3CCOCC3)ccc2N2CCCC2)c1	x	n	n	n	n	x	x
CC1CC(C)(C)CC2(C1)NC(=O)N(CC(=O)Nc1cc(C(F)(F)F)ccc1N1CCCCC1)C2=O (centres undefined)	x	60	n	n	n	x	n
O=C(NCc1ccc2c(c1)OCO2)c1ccc2c(c1)N(Cc1c(F)cccc1Cl)C(=O)CS2	n	54	n	x	n	n	33
